Source: the supplement of paper PMC11624193, “Coupling cellular drug-target engagement to downstream pharmacology with CeTEAM” (Nature Communications, 2024)
Counter-ions that a name gives are not always drawn. A number with no mark means an inactive call.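 How the source made its calls: active = log2 fold change beyond 2 SD from the library mean after excluding viability outliers; inactive = within 2 SD.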

The compounds below were run against PARP1 L713F-nLuc biosensor (HCT116) (UniProt P09874) (assay: PARP1 L713F-nLuc/akaLuc ratio relative to DMSO control (biosensor stabilization) (fold change); higher = more PARP1 biosensor stabilization (target engagement / stabilizer), active = hit call of the paper). Conditions: stock concentration (mM; final µM = stock mM x 1): 10; 24 h.
Chain of PARP1 L713F-nLuc biosensor (HCT116) (P09874 whole entry L713F, looked up): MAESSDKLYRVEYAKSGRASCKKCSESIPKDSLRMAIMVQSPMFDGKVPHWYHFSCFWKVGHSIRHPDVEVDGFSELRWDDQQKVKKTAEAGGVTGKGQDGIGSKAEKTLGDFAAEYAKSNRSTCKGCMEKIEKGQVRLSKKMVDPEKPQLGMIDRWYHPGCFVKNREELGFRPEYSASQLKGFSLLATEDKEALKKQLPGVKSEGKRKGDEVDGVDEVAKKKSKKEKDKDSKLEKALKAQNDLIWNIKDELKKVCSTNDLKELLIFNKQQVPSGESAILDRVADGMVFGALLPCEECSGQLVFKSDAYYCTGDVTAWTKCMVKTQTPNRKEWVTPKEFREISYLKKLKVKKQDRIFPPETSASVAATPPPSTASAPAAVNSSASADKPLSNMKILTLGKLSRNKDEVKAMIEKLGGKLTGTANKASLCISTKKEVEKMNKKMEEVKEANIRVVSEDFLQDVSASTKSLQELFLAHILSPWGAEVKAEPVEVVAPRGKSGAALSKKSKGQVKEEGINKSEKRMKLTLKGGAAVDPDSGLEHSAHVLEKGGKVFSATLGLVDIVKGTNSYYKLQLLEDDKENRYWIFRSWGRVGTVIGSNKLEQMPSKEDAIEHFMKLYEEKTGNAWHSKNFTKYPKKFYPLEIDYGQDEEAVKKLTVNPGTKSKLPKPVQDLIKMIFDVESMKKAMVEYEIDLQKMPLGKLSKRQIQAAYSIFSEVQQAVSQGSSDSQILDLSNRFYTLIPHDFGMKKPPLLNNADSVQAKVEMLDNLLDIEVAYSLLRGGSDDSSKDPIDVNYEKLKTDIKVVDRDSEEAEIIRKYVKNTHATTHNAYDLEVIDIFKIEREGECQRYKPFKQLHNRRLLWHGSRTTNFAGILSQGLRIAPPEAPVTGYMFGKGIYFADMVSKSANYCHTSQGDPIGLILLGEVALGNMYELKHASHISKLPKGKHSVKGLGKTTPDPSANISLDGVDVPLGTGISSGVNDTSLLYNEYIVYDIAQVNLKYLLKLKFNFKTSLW

Row | SMILES | PARP1 L713F-nLuc/akaLuc ratio
1 | Nc1nc(=O)n(-c2cccc(-c3ccccc3)c2)cc1Cl [Bobcat339 (hydrochloride)] | 0.757
2 | CC#CC(=O)N1CCC[C@H]1c1nc(-c2ccc(C(=O)Nc3ccccn3)cc2)c2c(N)nccn12 [Acalabrutinib (ACP-196)] | 1.28
3 | Oc1cc(O)c2c(c1)OC1(c3ccc(O)c(O)c3)Oc3cc(O)c4c(c3C2C1O)OC(c1ccc(O)c(O)c1)C(O)C4 (stereo not given) [Procyanidin A1] | 1.43
4 | CCOc1cccc2c1N[C@@H](c1ccc(C(=O)O)cc1)[C@H]1CC=C[C@@H]21 [LIN28 inhibitor LI71] | 0.616
5 | C/C=C(/C)C(=O)O[C@H]1Cc2cc3ccc(=O)oc3cc2OC1(C)C [Decursinol angelate] | 0.885
6 | COc1cc2cc(Oc3ccc4ccc(=O)oc4c3)c(=O)oc2cc1O [Daphnoretin] | 0.72
7 | CCCCC(=O)OCC(=O)[C@]1(O)Cc2c(O)c3c(c(O)c2[C@@H](O[C@H]2C[C@H](NC(=O)C(F)(F)F)[C@H](O)[C@H](C)O2)C1)C(=O)c1c(OC)cccc1C3=O [Valrubicin] | 1.13
8 | O=C1COc2c(CCNCCN(C(=O)CCNCCc3ccc(Cl)c(Cl)c3)C3CCCCC3)ccc(O)c2N1 | 1.16
9 | CC[C@@](C)(Nc1ccnc(-c2c[nH]c3ncccc23)n1)C(=O)NCC(F)(F)F [Decernotinib (VX-509)] | 0.506
10 | O=C(COc1cccc2c(=O)[nH]ccc12)c1ccccc1 | 1.08
